Experimental data as given in PubChem BioAssay (Tox21).
Inconclusive results are not listed. The source made the active and inactive calls. Unless noted, the call rests on the fitted dose curve; in most records, active means well fitted curve in the direction sought with a large enough effect in the repeat runs; inconclusive means weak or mixed curves; inactive means no such curve, though single readings can be large; an effect the other way counts as inactive or inconclusive.

Key:
[1] = qHTS RealTime-Glo MT Cell Viability Assay in HEK293 cells - 0 hour (AID 1224880); further: top concentration of the series differs between compounds; nearly all actives have a fitted effect of over 45% in size
How it was run: (§1)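 Kinetic, non-lysing viability readout. Seed HEK293 (600/well) with reagent, incubate 5 h at 37 C/5% CO2, pin 23 nL compound in DMSO, incubate at 37 C, read luminescence at 0, 8, 16, 24, 32, 40 h.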

[2] = A CellTox Green Cytotoxicity Assay to monitor cytotoxicity in HEK293 cells - 32 hour (AID 1224881); further: nearly all actives have a fitted effect of over 40% in size
How it was run: (§2)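 Real-time, in one plate: 600 HEK293 cells/well with dead-cell DNA dye, pinned compound after 5 h, 37 C incubation over 40 h; viable cells give no appreciable fluorescence.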

[3] = A CellTox Green Cytotoxicity Assay to monitor cytotoxicity in HepG2 cells - 0 hour (AID 1224882); further: nearly all actives have a fitted effect of over 35% in size
How it was run: (§3)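 Cytotoxicity was tracked as dead-cell DNA fluorescence in HepG2 cells treated with test compounds at 37 C; each time-point value comes from one kinetic series spanning 0, 8, 16, 24, 32 and 40 h.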

[4] = A CellTox Green Cytotoxicity Assay to monitor cytotoxicity in HepG2 cells - 32 hour (AID 1224883); further: nearly all actives have a fitted effect of over 50% in size
How it was run: as §3

[5] = A CellTox Green Cytotoxicity Assay to monitor cytotoxicity in HEK293 cells - 8 hour (AID 1224884); further: nearly all actives have a fitted effect of over 35% in size
How it was run: as §2

[6] = qHTS RealTime-Glo MT Cell Viability Assay in HepG2 cells - 16 hour (AID 1224885); further: nearly all actives have a fitted effect of over 50% in size
How it was run: (§4)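 Viability was tracked continuously by NanoLuc luminescence from prosubstrate reduced by living HepG2 cells, at successive time points over 40 h of compound exposure. Cells with reagent were preincubated 5 h at 37 °C before compound addition.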

[7] = qHTS RealTime-Glo MT Cell Viability Assay in HEK293 cells - 24 hour (AID 1224886); further: top concentration of the series differs between compounds; nearly all actives have a fitted effect of over 50% in size
How it was run: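 Viability tracked continuously by luminescence as live cells reduce a prosubstrate for NanoLuc; HEK293 cells preincubated 5 h, compound-treated at 37 C, and read at 0, 8, 16, 24, 32 and 40 h.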

[8] = qHTS RealTime-Glo MT Cell Viability Assay in HEK293 cells - 8 hour (AID 1224887); further: top concentration of the series differs between compounds; nearly all actives have a fitted effect of over 50% in size
How it was run: as §1

[9] = A CellTox Green Cytotoxicity Assay to monitor cytotoxicity in HEK293 cells - 16 hour (AID 1224888); further: nearly all actives have a fitted effect of over 35% in size
How it was run: as §2

[10] = qHTS RealTime-Glo MT Cell Viability Assay in HepG2 cells - 0 hour (AID 1224889); further: nearly all actives have a fitted effect of over 50% in size
How it was run: as §4

[11] = A CellTox Green Cytotoxicity Assay to monitor cytotoxicity in HepG2 cells - 8 hour (AID 1224890); further: nearly all actives have a fitted effect of over 45% in size
How it was run: as §3

[12] = qHTS assay to identify small molecule antagonists of the estrogen receptor alpha (ER-alpha) signaling pathway using the BG1 cell line in the presence of 0.1 nM 17-beta-estradiol - cell viability counter screen (AID 1259241); further: nearly all actives have a fitted effect of over 40% in size
How it was run: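 CellTiter-Fluor read (30 min, 37C) on ER-alpha/ERE-luc VM7Luc4E2 cells; 22 hr compound treatment; agonist 0.1 nM E2 final; same-well multiplex.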

[13] = qHTS assay to identify small molecule antagonists of the androgen receptor (AR) signaling pathway using the MDA cell line in the presence of 0.5 nM R1881 - cell viability counter screen (AID 1259242); further: nearly all actives have a fitted effect of over 45% in size
How it was run: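 Cells seeded at 3,000/well and allowed 5 hr at 37C, 0% CO2 before compound transfer and R1881 (0.5 nM final) addition; 16 hr later, live-cell protease fluorescence indicated cytotoxicity.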

[14] = molecular target: Estrogen receptor (Homo sapiens) (UniProt P03372); assay: qHTS assay to identify small molecule antagonists of the estrogen receptor alpha (ER-alpha) signaling pathway using the BG1 cell line in the presence of 0.1 nM 17-beta-estradiol (AID 1259244); further: nearly all actives have a fitted effect of over 50% in size
Chain of Estrogen receptor (Homo sapiens) (P03372 whole entry, looked up): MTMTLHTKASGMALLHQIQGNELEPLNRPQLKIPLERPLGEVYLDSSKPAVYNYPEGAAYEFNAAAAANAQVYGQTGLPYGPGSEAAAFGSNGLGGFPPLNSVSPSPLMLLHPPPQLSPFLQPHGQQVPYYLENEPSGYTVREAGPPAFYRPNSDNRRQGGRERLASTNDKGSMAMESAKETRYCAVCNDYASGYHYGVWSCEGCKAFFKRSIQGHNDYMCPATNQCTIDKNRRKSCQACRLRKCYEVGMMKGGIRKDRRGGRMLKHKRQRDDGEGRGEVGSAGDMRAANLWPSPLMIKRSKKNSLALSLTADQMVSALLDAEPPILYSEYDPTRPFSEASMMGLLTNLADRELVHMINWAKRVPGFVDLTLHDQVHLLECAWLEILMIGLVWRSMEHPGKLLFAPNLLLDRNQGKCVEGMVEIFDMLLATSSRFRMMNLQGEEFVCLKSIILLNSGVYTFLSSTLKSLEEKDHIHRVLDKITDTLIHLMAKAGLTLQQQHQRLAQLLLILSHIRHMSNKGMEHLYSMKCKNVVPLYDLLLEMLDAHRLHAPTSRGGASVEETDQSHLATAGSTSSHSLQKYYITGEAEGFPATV
How it was run: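 Luciferase signal from VM7Luc4E2 ERE-reporter cells, co-dosed with test compound and 0.1 nM final 17beta-estradiol for 22 h, read with ONE-Glo.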

[15] = qHTS assay to identify small molecule phospholipidosis (PLD) inducers (AID 1259344; active means well fitted curve in the direction sought with a large enough effect; an effect the other way counts as inactive or inconclusive)
How it was run: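 Cells (HepG2, 900 per well) attach for 4 h, receive LipidTOX Red and compound together, incubate 24 h at 37 C, are fixed 30 min with paraformaldehyde/Hoechst, then imaged at one site per well.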

[16] = qHTS assay to identify small molecule HDAC inhibitors (AID 1259364);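 further: wild-type HCT-116 cells with endogenous class I/II HDAC activity; top concentration of the series differs between compounds; nearly all actives have a fitted effect of over 45% in size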
How it was run: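 HCT-116 wt cells, 1,500/well, overnight attach. Compounds (DMSO) 2 h, 37 °C. HDAC-Glo I/II, 30 min RT. Luminescence.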

[17] = qHTS assay to identify small molecule HDAC inhibitors - cell viability counter screen (AID 1259365)
How it was run: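 To flag cytotoxic hits, 1,500 wild-type HCT-116 cells per well, plated the day before, receive test compounds for 2hr at 37 C before CellTiter-Glo reagent and a luminescence read.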

[18] = qHTS assay to identify small molecule agonists of the sonic hedgehog signaling (Shh) pathway - cell viability counter screen (AID 1259366); further: nearly all actives have a fitted effect of over 50% in size
How it was run: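 Fluorescence from CellTiter-Fluor reports live cells in this counter screen. NIH/3T3-derived Gli1-Luc reporter cells receive test compounds for 24hr at 37C; reagent goes in at 23hr.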

[19] = qHTS assay to identify small molecule antagonists of the sonic hedgehog signaling (Shh) pathway - cell viability counter screen (AID 1259367); further: nearly all actives have a fitted effect of over 55% in size
How it was run: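 Cytotoxicity was assessed in parallel with Shh reporter activity by measuring live-cell protease fluorescence (CellTiter-Fluor) in NIH/3T3 cells stably carrying Gli1-Luc, treated with compound under conditioned medium stimulation for 23 hr plus 1 hr reagent incubation.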

[20] = molecular target: Androgen receptor (Homo sapiens) (UniProt P10275); assay: qHTS assay to identify small molecule antagonists of the androgen receptor (AR) signaling pathway using the MDA cell line in the presence of 0.5 nM R1881 (AID 1259243); further: nearly all actives have a fitted effect of over 50% in size
Chain of Androgen receptor (Homo sapiens) (P10275 whole entry, looked up): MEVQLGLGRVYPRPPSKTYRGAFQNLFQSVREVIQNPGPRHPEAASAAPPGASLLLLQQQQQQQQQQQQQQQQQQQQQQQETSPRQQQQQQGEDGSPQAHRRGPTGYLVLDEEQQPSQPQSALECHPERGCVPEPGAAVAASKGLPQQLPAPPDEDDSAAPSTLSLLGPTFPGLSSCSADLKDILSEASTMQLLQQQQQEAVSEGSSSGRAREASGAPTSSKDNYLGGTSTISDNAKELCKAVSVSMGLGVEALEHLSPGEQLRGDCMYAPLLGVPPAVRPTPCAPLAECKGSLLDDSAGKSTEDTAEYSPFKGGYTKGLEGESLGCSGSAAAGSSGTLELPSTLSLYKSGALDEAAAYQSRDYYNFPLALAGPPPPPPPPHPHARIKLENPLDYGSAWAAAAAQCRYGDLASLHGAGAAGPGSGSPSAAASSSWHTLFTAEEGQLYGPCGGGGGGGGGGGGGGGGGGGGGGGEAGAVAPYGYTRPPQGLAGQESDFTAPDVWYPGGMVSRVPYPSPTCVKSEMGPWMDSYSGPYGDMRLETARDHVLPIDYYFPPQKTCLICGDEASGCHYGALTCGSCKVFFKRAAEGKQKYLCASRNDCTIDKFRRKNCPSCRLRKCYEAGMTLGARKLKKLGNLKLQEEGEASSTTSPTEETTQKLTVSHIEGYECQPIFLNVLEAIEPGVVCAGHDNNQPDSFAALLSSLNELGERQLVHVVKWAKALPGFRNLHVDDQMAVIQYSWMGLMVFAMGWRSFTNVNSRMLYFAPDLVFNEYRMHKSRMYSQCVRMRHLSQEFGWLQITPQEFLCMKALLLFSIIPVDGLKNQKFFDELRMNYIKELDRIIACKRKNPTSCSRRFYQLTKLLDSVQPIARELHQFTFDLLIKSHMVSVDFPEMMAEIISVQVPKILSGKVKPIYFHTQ
How it was run: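 Luminescence from an AR/GR-responsive MMTV-luciferase construct in MDA-kb2 breast carcinoma cells, read 30 min after ONE-Glo, following 16 hr co-treatment with compounds and 0.5 nM R1881.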

Measured: Potency

Cc1ccsc1/C=C/C1=NCCCN1C
not listed: [20]
inactive: all other assays above

Cc1c(I)c(=O)n(-c2ccccc2)n1C
not listed: [19] | [20]
inactive: all other assays above

CCC(CC)CO
not listed: [15]
inactive: all other assays above

CN(C)C(=O)CNC(=O)Cc1ccccc1
not listed: [20]
inactive: all other assays above

CC(=O)OC(C)OC(=O)C(C)c1ccc(-c2ccccc2)c(F)c1 (centres undefined)
inactive: all assays above

CN1C(C)(C)CCCC1(C)C
not listed: [20]
inactive: all other assays above

CCOC(=O)/C=C/c1ccccc1
not listed: [15] | [19] | [20]
inactive: all other assays above

CC(C)=O
inactive: all assays above

Cc1cc(C(C)(C)C)c(O)c(C)c1CC1=NCCN1
inactive: all assays above

C[C@H](CCC(=O)O)[C@H]1CC[C@H]2[C@@H]3C(=O)C[C@@H]4CC(=O)CC[C@]4(C)[C@H]3CC(=O)[C@]12C
not listed: [20]
inactive: all other assays above

COc1nccnc1NS(=O)(=O)c1ccc(N)cc1
not listed: [14]
inactive: all other assays above

CCCCCCCCOS(=O)(=O)O
not listed: [15] | [19] | [20]
inactive: all other assays above

COc1cc2c(cc1OC)[C@@H]1CC(=O)[C@@H](CC(C)C)CN1CC2
not listed: [20]
inactive: all other assays above

C[C@@H](O)[C@H]1C(=O)N2C(C(=O)O)=C(SCCN=CN)C[C@H]12
not listed: [20]
inactive: all other assays above

COc1ccc2c(c1)C(=O)N(CCc1ccc(S(=O)(=O)NC(=O)NC3CCCCC3)cc1)C(=O)C2(C)C
inactive: all assays above
